This note sets out measurements from paper PMC5540273 (PLoS ONE, 2017).
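Also: KINOMEscan kinase panel screen.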

The first test relates to MAPKAPK5. The note with it: concentration: 1 μM,replicates: in singlicate; n = 1.
In the case of `Cc1cc2cn[nH]c2cc1-c1cccc2c(N)c(C(N)=O)nnc12`, the “%Inh” value amounted to 16%.

Take `Cl.Cl.NC[C@H](Cc1ccc(C(F)(F)F)cc1)NC(=O)c1cc(Br)c(-c2ccnc3[nH]ccc23)s1` [GSK1487252]: the “%Inh” value was determined as 0%.

Regarding `CN(C)CC(O)COc1ccc(Nc2nccc(-c3cnn4nc(N5CCOCC5)ccc34)n2)cc1` (centres unmarked) [GW767488], the “%Inh” value is recorded as 23%.

In the next test the test system is MARK1. The note with it: concentration: 1 μM,replicates: in singlicate; n = 1.
For `Cl.Cl.Nc1nc(-c2ccc3c(N)n[nH]c3c2)cc(N2CCCC(NC(=O)c3ccccc3)C2)n1` (centres unmarked) [GSK2286775], the “%Inh” value is 5%.

As for `CC(C)Nc1cc(-c2ccc3c(N)n[nH]c3c2)nc(N)n1` [GSK2221681], the “%Inh” value is 0%.

Consider `COc1ccc(C[C@@H](CN)NC(=O)c2cc(Br)c(-c3ccnc4[nH]ccc34)s2)cc1.Cl.Cl` [GSK1389063], for which the “%Inh” value is 0%.

With `C[C@H]1Oc2cc(cnc2N)-c2c(nn(C)c2C#N)CN(C)C(=O)c2ccc(F)cc21`, the “%Inh” value stood at 15%.

For the compound `Cc1ccc2c(-c3ccncc3)c(-c3ccc(F)cc3)nn2c1.Cl` [GW461484], the “%Inh” value is reported as 0%.

Take `C=CC(=O)Nc1cc2c(Nc3ccc(F)c(Cl)c3)ncnc2cc1OCCCN1CCOCC1` [GW781483]: the “%Inh” value is recorded as 0%.

With `CNC(=O)c1ccccc1Sc1ccc2c(/C=C/c3ccccn3)n[nH]c2c1`, the “%Inh” value is given as 0%.

Consider `C[C@@H](Oc1cc(-c2cnn(C3CCNCC3)c2)cnc1N)c1c(Cl)ccc(F)c1Cl`, for which the “%Inh” value turned out to be 25%.

Regarding `CCN(CC)CCOc1ccc(Nc2ncc3cc(-c4c(Cl)cccc4Cl)c(=O)n(C)c3n2)cc1` [SB-601273], the “%Inh” value was 20%.

As for `CN(C)CCOc1ccc(-c2cc(-c3c[nH]nc3-c3ccccn3)ccn2)cc1` [GW835314], the “%Inh” value is given as 13%.

As for `Cl.Oc1cc(-c2nc(-c3ccccc3)[nH]c2-c2ccncc2)ccc1Cl` [SB-386023], the “%Inh” value is on record as 0%.

As for `CC(C)N1C(=O)Cc2cc(Nc3ncc(C(F)(F)F)c(NCc4cccc(S(C)(=O)=O)c4)n3)ccc21`, the “%Inh” value worked out at 27%.

Take `O=C(NCCNc1ccnc(NCc2ccc(F)cc2)n1)c1cc2ccccc2s1` [GSK1379944]: the “%Inh” value is reported as 0%.

`CCn1c(-c2nonc2N)nc2c(C#CC(C)(C)O)nc(OCCN)cc21.Cl.Cl` [GSK902056]: the “%Inh” value is reported as 0%.

As for `NC(=O)c1cc(-c2ccccc2)cc2c(C3CCNCC3)c[nH]c12` [GSK301362], the “%Inh” value was found to be 0%.

Regarding `CCN(CC)CCCCNc1ncc2cc(-c3c(Cl)cccc3Cl)c(NC(=O)NC(C)(C)C)nc2n1`, the “%Inh” value was determined as 0%.

Consider `Nc1nc(Nc2ccccc2)cc(-c2ccc3c(N)n[nH]c3c2)n1` [GSK2225749], for which the “%Inh” value came out at 8%.

As for `Cc1occc1-c1nc(N)c(OC[C@@H](N)Cc2c[nH]c3ccccc23)cc1-c1cc2c(C)n[nH]c2cn1` [GSK1660450], the “%Inh” value is 70%.

On to `Cl.Cl.NC[C@H](CC1CCCCC1)NC(=O)c1cc(Br)c(-c2ccnc3[nH]ccc23)s1` [GSK1581427], for which the “%Inh” value stood at 0%.

With `Cc1n[nH]c2ccc(-c3cc(OC[C@@H](N)Cc4ccccc4)cnc3-c3ccoc3)cc12.O=C(O)C(F)(F)F.O=C(O)C(F)(F)F` [GSK507358], the “%Inh” value was 0%.

`C[C@@H]1CCN(C(=O)CC#N)C[C@@H]1N(C)c1ncnc2[nH]ccc12`: the “%Inh” value is 0%.

On to `O=C(NCCCN1CCOC1=O)c1cnc(NCc2cc(Cl)ccc2Cl)nc1NC1CCCC1`, for which the “%Inh” value was found to be 13%.

For `Cc1cc(C(=O)Nc2ccc(Oc3ccc4nc(NC(=O)C5CC5)cn4n3)cc2)nn1-c1ccccc1`, the “%Inh” value worked out at 9%.

In the case of `Cc1ccc(-n2nc(C(C)(C)C)cc2NC(=O)Nc2ccc(OCCN3CCOCC3)c3ccccc23)cc1` [GW839464], the “%Inh” value is 18%.

`Cc1cc2cn[nH]c2cc1-c1cccc2c(N)c(C(N)=O)nnc12`: the “%Inh” value was found to be 0%.

`Cl.Cl.NC[C@H](Cc1ccc(C(F)(F)F)cc1)NC(=O)c1cc(Br)c(-c2ccnc3[nH]ccc23)s1` [GSK1487252]: the “%Inh” value came to 0%.

For `CN(C)CC(O)COc1ccc(Nc2nccc(-c3cnn4nc(N5CCOCC5)ccc34)n2)cc1` (centres unmarked) [GW767488], the “%Inh” value is reported as 24%.

The test system of another test is MARK2. The note with it: concentration: 1 μM,replicates: in singlicate; n = 1.
As for `Cl.Cl.Nc1nc(-c2ccc3c(N)n[nH]c3c2)cc(N2CCCC(NC(=O)c3ccccc3)C2)n1` (centres unmarked) [GSK2286775], the “%Inh” value is listed as 0%.

For the compound `CC(C)Nc1cc(-c2ccc3c(N)n[nH]c3c2)nc(N)n1` [GSK2221681], the “%Inh” value was 0%.

`COc1ccc(C[C@@H](CN)NC(=O)c2cc(Br)c(-c3ccnc4[nH]ccc34)s2)cc1.Cl.Cl` [GSK1389063]: the “%Inh” value is given as 54%.

As to `C[C@H]1Oc2cc(cnc2N)-c2c(nn(C)c2C#N)CN(C)C(=O)c2ccc(F)cc21`, the “%Inh” value is 9%.

On to `Cc1ccc2c(-c3ccncc3)c(-c3ccc(F)cc3)nn2c1.Cl` [GW461484], for which the “%Inh” value worked out at 0%.

With `C=CC(=O)Nc1cc2c(Nc3ccc(F)c(Cl)c3)ncnc2cc1OCCCN1CCOCC1` [GW781483], the “%Inh” value was determined as 9%.

As to `CNC(=O)c1ccccc1Sc1ccc2c(/C=C/c3ccccn3)n[nH]c2c1`, the “%Inh” value was 35%.

`C[C@@H](Oc1cc(-c2cnn(C3CCNCC3)c2)cnc1N)c1c(Cl)ccc(F)c1Cl`: the “%Inh” value was determined as 0%.

Consider `CCN(CC)CCOc1ccc(Nc2ncc3cc(-c4c(Cl)cccc4Cl)c(=O)n(C)c3n2)cc1` [SB-601273], for which the “%Inh” value is 87%.

As to `CN(C)CCOc1ccc(-c2cc(-c3c[nH]nc3-c3ccccn3)ccn2)cc1` [GW835314], the “%Inh” value came to 18%.

In the case of `Cl.Oc1cc(-c2nc(-c3ccccc3)[nH]c2-c2ccncc2)ccc1Cl` [SB-386023], the “%Inh” value came to 2%.

As to `CC(C)N1C(=O)Cc2cc(Nc3ncc(C(F)(F)F)c(NCc4cccc(S(C)(=O)=O)c4)n3)ccc21`, the “%Inh” value is given as 38%.

In the case of `O=C(NCCNc1ccnc(NCc2ccc(F)cc2)n1)c1cc2ccccc2s1` [GSK1379944], the “%Inh” value is on record as 0%.

As for `CCn1c(-c2nonc2N)nc2c(C#CC(C)(C)O)nc(OCCN)cc21.Cl.Cl` [GSK902056], the “%Inh” value is 0%.

With `NC(=O)c1cc(-c2ccccc2)cc2c(C3CCNCC3)c[nH]c12` [GSK301362], the “%Inh” value was 0%.

Turning to `CCN(CC)CCCCNc1ncc2cc(-c3c(Cl)cccc3Cl)c(NC(=O)NC(C)(C)C)nc2n1`, the “%Inh” value stood at 23%.

For `Nc1nc(Nc2ccccc2)cc(-c2ccc3c(N)n[nH]c3c2)n1` [GSK2225749], the “%Inh” value was found to be 0%.

`Cc1occc1-c1nc(N)c(OC[C@@H](N)Cc2c[nH]c3ccccc23)cc1-c1cc2c(C)n[nH]c2cn1` [GSK1660450]: the “%Inh” value stood at 71%.

As to `Cl.Cl.NC[C@H](CC1CCCCC1)NC(=O)c1cc(Br)c(-c2ccnc3[nH]ccc23)s1` [GSK1581427], the “%Inh” value was 25%.

With `Cc1n[nH]c2ccc(-c3cc(OC[C@@H](N)Cc4ccccc4)cnc3-c3ccoc3)cc12.O=C(O)C(F)(F)F.O=C(O)C(F)(F)F` [GSK507358], the “%Inh” value worked out at 0%.

In the case of `O=C(NCCCN1CCOC1=O)c1cnc(NCc2cc(Cl)ccc2Cl)nc1NC1CCCC1`, the “%Inh” value is given as 0%.

Turning to `Cc1cc(C(=O)Nc2ccc(Oc3ccc4nc(NC(=O)C5CC5)cn4n3)cc2)nn1-c1ccccc1`, the “%Inh” value is reported as 3%.

`Cc1ccc(-n2nc(C(C)(C)C)cc2NC(=O)Nc2ccc(OCCN3CCOCC3)c3ccccc23)cc1` [GW839464]: the “%Inh” value is on record as 21%.

On to `Cc1cc2cn[nH]c2cc1-c1cccc2c(N)c(C(N)=O)nnc12`, for which the “%Inh” value was found to be 5%.

Consider `Cl.Cl.NC[C@H](Cc1ccc(C(F)(F)F)cc1)NC(=O)c1cc(Br)c(-c2ccnc3[nH]ccc23)s1` [GSK1487252], for which the “%Inh” value worked out at 0%.

Consider `CN(C)CC(O)COc1ccc(Nc2nccc(-c3cnn4nc(N5CCOCC5)ccc34)n2)cc1` (centres unmarked) [GW767488], for which the “%Inh” value worked out at 20%.
